We go through 15 targets from the supplement of paper PMC10849652.

The full data set covers some 7,900 targets. This sample favours those with a hit. About 0.6% of all pairs of compound and target were hits. Values without a mark were called inactive.

Common to all, as to assay: log2 fold change, soluble protein after heating vs DMSO (PISA); higher = thermal stabilisation; K562 cells, 10 uM, 30 min; active = over 0.2 and 3.5 SD of the protein, either way, in both replicates (recomputed)
Compound in one assay: CN1CCN(CCOc2cc(OC3CCOCC3)c3c(Nc4c(Cl)ccc5c4OCO5)ncnc3c2)CC1 [saracatinib]
The procedure, abridged:
(§1)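 K562 cells at 2×10^6 cells/mL were treated for 30 min with 10 μM compound, and aliquots were heated for 3 min over 48°C-58°C before pooling. Extraction used PBS with 0.5% NP-40 at 4°C, and soluble protein was the supernatant after 21,000xg for 90 min, measured by TMTpro 16plex LC-MS/MS with channel sums equalised. Thermal stability values, relative to control samples and from duplicates, are log2 fold changes.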

Compound in another assay: CN1CCN(c2nc(C3=C(c4c[nH]c5ccccc45)C(=O)NC3=O)c3ccccc3n2)CC1 [sotrastaurin]
An outline of the steps:
as §1

Compound in the next assay: CN1CC[C@H](c2c(O)cc(O)c3c(=O)cc(-c4ccccc4Cl)oc23)[C@H](O)C1 [alvocidib]
The procedure, abridged: as §1

Compound in the next assay: CN1CCc2c(c3ccccc3n2Cc2ccc(C(=O)NO)cc2)C1 [Tubastatin A]
An outline of the steps: as §1

Compound in assay [1]: CNC(=O)C1=CC=CC=C1NC2=NC(=NC=C2Cl)NC3=C(C=C(C=C3)N4CCOCC4)OC
An outline of the steps:
as §1

Compound in another assay: CNC(=O)c1ccc(Nc2ncc(C(F)(F)F)c(NCc3nccnc3N(C)S(C)(=O)=O)n2)cc1 [defactinib]
The procedure, abridged:
as §1

Compound in the next assay: CNCc1ccc(-c2[nH]c3cc(F)cc4c3c2CCNC4=O)cc1 [rucaparib]
The procedure, abridged:
as §1

Compound in assay [2]: CNc1nc(-c2ccc3c(N)n[nH]c3c2)cc(N2C[C@@H](C(=O)NC3CCCCC3)CC[C@H]2C)n1
The procedure, abridged:
as §1

Compound in a further assay: COC(=O)N[C@@H](C)CNc1nccc(-c2cn(C(C)C)nc2-c2cc(Cl)cc(NS(C)(=O)=O)c2F)n1 [encorafenib]
The procedure, abridged: as §1

Compound in assay [3]: COC(=O)[C@H](CCSC)NC(=O)C1=C(C=C(C=C1)NC[C@H](CS)N)C2=CC=CC=C2
An outline of the steps: as §1

Sequence of UniProt P49840 (P49840 whole entry, looked up): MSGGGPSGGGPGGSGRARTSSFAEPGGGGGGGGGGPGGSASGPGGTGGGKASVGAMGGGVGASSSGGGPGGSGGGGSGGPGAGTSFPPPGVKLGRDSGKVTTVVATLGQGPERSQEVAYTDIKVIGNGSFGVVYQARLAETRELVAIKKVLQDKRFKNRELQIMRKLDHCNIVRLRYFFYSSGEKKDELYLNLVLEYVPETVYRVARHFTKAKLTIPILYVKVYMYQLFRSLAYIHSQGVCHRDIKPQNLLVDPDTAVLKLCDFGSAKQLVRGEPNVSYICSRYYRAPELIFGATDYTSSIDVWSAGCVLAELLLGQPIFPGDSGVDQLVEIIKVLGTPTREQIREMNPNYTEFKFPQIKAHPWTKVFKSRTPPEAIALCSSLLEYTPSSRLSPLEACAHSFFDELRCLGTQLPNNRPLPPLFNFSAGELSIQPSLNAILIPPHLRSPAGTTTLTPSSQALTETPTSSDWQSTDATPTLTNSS
Sequence of UniProt P00390 (P00390 whole entry, looked up): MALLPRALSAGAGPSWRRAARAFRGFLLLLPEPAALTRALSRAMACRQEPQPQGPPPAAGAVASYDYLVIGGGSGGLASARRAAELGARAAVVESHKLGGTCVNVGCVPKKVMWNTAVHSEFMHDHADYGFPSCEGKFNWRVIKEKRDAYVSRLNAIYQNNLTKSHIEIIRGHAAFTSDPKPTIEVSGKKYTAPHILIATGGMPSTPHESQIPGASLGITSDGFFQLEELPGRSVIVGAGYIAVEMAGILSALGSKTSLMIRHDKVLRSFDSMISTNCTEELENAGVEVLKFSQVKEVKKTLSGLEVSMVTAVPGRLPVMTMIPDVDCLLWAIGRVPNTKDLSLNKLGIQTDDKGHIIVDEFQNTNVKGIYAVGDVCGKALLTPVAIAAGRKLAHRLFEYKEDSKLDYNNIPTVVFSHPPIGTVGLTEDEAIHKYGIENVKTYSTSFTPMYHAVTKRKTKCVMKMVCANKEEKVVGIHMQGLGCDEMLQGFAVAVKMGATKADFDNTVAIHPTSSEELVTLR
Sequence of UniProt Q00688 (Q00688 whole entry, looked up): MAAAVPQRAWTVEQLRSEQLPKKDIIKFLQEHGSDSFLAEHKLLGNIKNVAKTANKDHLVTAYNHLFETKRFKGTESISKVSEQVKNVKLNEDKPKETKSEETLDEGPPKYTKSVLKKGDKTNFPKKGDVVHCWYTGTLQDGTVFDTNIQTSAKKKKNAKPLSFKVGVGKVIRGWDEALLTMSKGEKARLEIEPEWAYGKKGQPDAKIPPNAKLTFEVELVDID
Sequence of UniProt Q9Y3D6 (Q9Y3D6 whole entry, looked up): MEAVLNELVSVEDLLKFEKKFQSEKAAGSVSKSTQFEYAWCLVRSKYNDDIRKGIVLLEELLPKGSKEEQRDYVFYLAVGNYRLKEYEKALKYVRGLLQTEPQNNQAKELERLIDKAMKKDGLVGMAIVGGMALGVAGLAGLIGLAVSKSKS
Sequence of UniProt Q6Y7W6 (Q6Y7W6 whole entry, looked up): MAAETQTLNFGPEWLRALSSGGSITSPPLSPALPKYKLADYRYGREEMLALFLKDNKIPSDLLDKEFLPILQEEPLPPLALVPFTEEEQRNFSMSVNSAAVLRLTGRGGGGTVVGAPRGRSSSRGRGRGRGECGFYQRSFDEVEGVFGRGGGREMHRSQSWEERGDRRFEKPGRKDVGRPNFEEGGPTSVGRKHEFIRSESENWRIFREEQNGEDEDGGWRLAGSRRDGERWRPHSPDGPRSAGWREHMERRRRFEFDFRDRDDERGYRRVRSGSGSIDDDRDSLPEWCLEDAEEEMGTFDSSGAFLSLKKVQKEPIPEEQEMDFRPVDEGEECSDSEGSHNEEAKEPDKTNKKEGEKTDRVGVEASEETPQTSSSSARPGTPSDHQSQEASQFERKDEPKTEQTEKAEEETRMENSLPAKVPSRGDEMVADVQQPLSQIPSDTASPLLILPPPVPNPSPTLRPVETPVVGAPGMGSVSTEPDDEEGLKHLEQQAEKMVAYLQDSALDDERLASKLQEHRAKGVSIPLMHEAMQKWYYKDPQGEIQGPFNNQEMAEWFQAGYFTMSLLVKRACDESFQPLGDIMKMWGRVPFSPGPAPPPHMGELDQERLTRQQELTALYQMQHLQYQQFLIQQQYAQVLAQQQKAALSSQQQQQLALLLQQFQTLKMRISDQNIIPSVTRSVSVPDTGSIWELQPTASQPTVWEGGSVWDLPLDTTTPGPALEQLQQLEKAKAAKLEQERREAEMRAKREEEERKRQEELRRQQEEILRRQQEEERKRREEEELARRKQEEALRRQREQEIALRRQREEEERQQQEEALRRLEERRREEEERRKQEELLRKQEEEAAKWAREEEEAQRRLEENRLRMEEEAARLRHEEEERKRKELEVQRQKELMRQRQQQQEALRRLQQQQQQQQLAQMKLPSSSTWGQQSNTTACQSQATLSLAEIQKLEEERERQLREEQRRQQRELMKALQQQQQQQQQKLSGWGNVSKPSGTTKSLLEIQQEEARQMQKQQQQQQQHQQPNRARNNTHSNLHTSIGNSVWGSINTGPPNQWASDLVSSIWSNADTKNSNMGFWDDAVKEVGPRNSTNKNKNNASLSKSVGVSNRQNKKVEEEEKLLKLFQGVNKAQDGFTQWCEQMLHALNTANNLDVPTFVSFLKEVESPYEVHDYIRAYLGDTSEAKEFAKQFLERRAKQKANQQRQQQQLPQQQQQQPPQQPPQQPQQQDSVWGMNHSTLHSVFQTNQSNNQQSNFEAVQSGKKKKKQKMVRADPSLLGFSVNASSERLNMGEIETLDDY
Sequence of UniProt Q13907 (Q13907 whole entry, looked up): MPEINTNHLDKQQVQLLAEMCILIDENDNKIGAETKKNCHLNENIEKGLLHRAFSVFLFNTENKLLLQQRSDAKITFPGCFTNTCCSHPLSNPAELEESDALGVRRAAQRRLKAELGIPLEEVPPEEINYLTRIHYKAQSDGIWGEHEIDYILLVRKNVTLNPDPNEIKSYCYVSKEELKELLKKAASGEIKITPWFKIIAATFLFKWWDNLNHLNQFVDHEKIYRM
Sequence of UniProt Q7Z4V5 (Q7Z4V5 whole entry, looked up): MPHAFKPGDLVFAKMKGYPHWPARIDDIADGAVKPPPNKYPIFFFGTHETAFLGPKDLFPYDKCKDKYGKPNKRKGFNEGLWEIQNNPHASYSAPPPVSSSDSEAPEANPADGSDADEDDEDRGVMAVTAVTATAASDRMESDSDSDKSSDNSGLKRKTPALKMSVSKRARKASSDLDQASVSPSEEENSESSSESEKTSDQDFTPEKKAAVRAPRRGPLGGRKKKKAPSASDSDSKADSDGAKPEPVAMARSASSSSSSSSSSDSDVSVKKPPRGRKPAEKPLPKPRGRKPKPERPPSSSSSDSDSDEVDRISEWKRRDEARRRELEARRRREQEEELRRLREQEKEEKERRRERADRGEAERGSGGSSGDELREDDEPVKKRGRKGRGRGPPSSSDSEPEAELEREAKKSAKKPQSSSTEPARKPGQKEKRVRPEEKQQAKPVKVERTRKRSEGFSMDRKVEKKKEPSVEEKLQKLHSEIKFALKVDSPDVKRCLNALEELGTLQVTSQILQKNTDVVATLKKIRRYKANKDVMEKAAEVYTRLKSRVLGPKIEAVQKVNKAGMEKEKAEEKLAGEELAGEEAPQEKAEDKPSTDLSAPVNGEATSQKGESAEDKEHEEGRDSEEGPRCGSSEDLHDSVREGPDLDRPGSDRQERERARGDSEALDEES
Sequence of UniProt Q9UK99 (Q9UK99 whole entry, looked up): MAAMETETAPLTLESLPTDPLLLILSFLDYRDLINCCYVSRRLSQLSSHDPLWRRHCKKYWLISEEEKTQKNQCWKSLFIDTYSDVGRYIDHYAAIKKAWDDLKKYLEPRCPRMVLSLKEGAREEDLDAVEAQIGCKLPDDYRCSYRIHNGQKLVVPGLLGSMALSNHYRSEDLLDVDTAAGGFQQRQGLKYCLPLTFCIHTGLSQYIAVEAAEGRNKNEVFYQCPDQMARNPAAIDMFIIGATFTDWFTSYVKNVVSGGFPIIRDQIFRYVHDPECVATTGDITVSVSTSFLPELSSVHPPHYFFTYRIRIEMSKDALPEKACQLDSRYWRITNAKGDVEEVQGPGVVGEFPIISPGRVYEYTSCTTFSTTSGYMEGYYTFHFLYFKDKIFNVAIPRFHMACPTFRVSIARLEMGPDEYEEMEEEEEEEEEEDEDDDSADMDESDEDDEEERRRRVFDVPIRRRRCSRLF
Sequence of UniProt P30519 (P30519 whole entry, looked up): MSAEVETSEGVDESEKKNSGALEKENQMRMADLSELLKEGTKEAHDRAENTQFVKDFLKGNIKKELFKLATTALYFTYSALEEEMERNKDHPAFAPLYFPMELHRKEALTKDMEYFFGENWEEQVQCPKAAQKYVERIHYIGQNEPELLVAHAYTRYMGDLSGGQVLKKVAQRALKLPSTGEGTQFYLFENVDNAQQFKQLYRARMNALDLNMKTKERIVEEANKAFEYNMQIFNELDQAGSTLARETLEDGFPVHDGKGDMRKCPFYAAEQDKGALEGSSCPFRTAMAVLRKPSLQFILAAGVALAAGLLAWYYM
Sequence of UniProt Q8N9F7 (Q8N9F7 whole entry, looked up): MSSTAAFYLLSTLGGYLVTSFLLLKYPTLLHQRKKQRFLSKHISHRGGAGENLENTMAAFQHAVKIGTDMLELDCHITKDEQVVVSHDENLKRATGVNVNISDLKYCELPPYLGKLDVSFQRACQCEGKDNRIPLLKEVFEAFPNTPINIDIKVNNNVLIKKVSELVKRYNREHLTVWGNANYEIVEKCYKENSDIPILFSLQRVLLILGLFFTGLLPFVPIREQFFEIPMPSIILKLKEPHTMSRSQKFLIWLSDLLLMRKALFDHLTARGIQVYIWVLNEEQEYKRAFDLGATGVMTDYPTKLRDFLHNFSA
Sequence of UniProt Q01628 (Q01628 whole entry, looked up): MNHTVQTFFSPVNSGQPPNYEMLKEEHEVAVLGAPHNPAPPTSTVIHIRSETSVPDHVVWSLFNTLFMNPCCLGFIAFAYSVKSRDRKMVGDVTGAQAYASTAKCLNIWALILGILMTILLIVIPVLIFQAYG

For IDI1 isoform 2 (UniProt Q13907), the log2 fold change was 0.01 with saracatinib; 0.065 in the assay with sotrastaurin; -0.017 in the assay with alvocidib; -0.174 in the assay with Tubastatin A; -0.002 in assay [1]; -0.006 in the assay with defactinib. The log2 fold change with rucaparib is -0.124; in assay [2] it was 0.002; with encorafenib, -0.001; in assay [3], 0.044.

HMOX2 (UniProt P30519): the log2 fold change is -0.071 in the assay with saracatinib; -0.04 with sotrastaurin; -0.06 with alvocidib; 0.004 with Tubastatin A; 0.03 in assay [1]; -0.049 in the assay with defactinib. For the same target, the log2 fold change is 0.036 in the assay with rucaparib, 0.15 in assay [2], 0.081 with encorafenib and -0.038 in assay [3].

Consider HDAC2 (UniProt Q92769), for which the log2 fold change was -0.001 with saracatinib; -0.02 in the assay with sotrastaurin; -0.091 in the assay with alvocidib; 0.907 (active) with Tubastatin A; -0.113 in assay [1]; -0.035 in the assay with defactinib. For the same target, the log2 fold change in the assay with rucaparib was -0.006; in assay [2], -0.015; with encorafenib it was -0.046; in [3] it was -0.006.

With HDGFL2 (UniProt Q7Z4V5), the log2 fold change with saracatinib is 0.01; in the assay with sotrastaurin, 0.119; in the assay with alvocidib it was 0.007; in the assay with Tubastatin A, 0.013; in assay [1], -0.061; with defactinib it was -0.07. Further, the log2 fold change with rucaparib was -0.051; in [2], -0.058; with encorafenib, -0.016; in assay [3], 0.036.

For GDPD1 (UniProt Q8N9F7), the log2 fold change with saracatinib was 0.505 (active); in the assay with sotrastaurin, 0.21; in the assay with alvocidib, -0.058; with Tubastatin A it was 0.019; in assay [1], -0.017; with defactinib, -0.087. In addition, the log2 fold change was -0.07 with rucaparib, 0.042 in [2], -0.051 with encorafenib and -0.041 in [3].

For FDPS (UniProt P14324), the log2 fold change with saracatinib is -0.151; with sotrastaurin, -0.041; in the assay with alvocidib it was -0.057; with Tubastatin A, 0.062; in [1], -0.097; with defactinib it was -0.032. Further, the log2 fold change in the assay with rucaparib was -0.112; in [2] it was 0.237; with encorafenib, 0.137; in assay [3], -0.118.

Take FIS1 (UniProt Q9Y3D6): the log2 fold change in the assay with saracatinib is 0.333 (active); with sotrastaurin it was 0.016; in the assay with alvocidib, -0.11; with Tubastatin A, -0.021; in assay [1] it was -0.012; with defactinib, -0.063. In addition, the log2 fold change is 0.004 with rucaparib, 0.182 in [2], -0.049 in the assay with encorafenib and -0.022 in assay [3].

Regarding FKBP3 (UniProt Q00688), the log2 fold change in the assay with saracatinib is -0.006; with sotrastaurin it was 0; in the assay with alvocidib, -0.004; with Tubastatin A, 0.017; in assay [1], 0; with defactinib, -0.024. The log2 fold change in the assay with rucaparib is -0.052; in assay [2], 0.01; in the assay with encorafenib it was 0.012; in assay [3], 0.033.

As to FBXO3 (UniProt Q9UK99), the log2 fold change in the assay with saracatinib was 0.029; with sotrastaurin, 0.049; with alvocidib, -0.048; with Tubastatin A, 0.157; in assay [1], -0.051; with defactinib, 0.072. Besides, the log2 fold change with rucaparib was 0.016; in assay [2], -0.076; with encorafenib, 0.018; in [3] it was -0.005.

As to GSR (UniProt P00390), the log2 fold change is -0.021 in the assay with saracatinib; 0.048 with sotrastaurin; 0 with alvocidib; 0.008 with Tubastatin A; -0.006 in assay [1]; -0.016 in the assay with defactinib. The log2 fold change was -0.025 in the assay with rucaparib, -0.021 in [2], -0.02 with encorafenib and 0.002 in assay [3].

Consider GSK3A (UniProt P49840), for which the log2 fold change with saracatinib was -0.007; with sotrastaurin, 0.337 (active); with alvocidib it was 0.257; in the assay with Tubastatin A, -0.007; in assay [1] it was -0.009; with defactinib it was 0.18. The log2 fold change with rucaparib is 0.22; in assay [2], -0.041; with encorafenib it was 0.005; in assay [3] it was -0.051.

Consider IFITM3 (UniProt Q01628), for which the log2 fold change in the assay with saracatinib was -0.022; in the assay with sotrastaurin, 0.035; with alvocidib, -0.011; in the assay with Tubastatin A, 0.241; in assay [1], 0.044; in the assay with defactinib, -0.165. Also, the log2 fold change is 0.093 with rucaparib, 0.03 in assay [2], 0.1 with encorafenib and 0.008 in [3].

For GIGYF2 (UniProt Q6Y7W6), the log2 fold change was -0.097 with saracatinib; -0.111 in the assay with sotrastaurin; -0.118 in the assay with alvocidib; 0.023 in the assay with Tubastatin A; 0.005 in [1]; -0.04 in the assay with defactinib. For the same target, the log2 fold change was 0.065 with rucaparib, 0.016 in assay [2], -0.018 in the assay with encorafenib and -0.022 in assay [3].

In the case of GLS isoform 3 (UniProt O94925), the log2 fold change was -0.025 with saracatinib; -0.027 with sotrastaurin; -0.246 with alvocidib; 0.14 in the assay with Tubastatin A; -0.025 in assay [1]; -0.139 with defactinib. The log2 fold change with rucaparib is -0.045; in [2], -0.063; with encorafenib it was 0.039; in assay [3], 0.

With GUSB (UniProt P08236), the log2 fold change with saracatinib is 0.03; with sotrastaurin, -0.004; with alvocidib, 0.021; with Tubastatin A it was -0.054; in [1], 0.045; with defactinib, -0.055. In addition, the log2 fold change in the assay with rucaparib was 0.048; in assay [2], -0.039; with encorafenib, 0.128; in assay [3], 0.029.
